According to the supplement of paper PMC8728848:
This is one part of a sample in which the strongest signals are shown more often than they occur.

test system: Neu5Ac(a2-3)Gal(b1-4)Glc; experiment: glycan array binding signal (z-score within array); higher = stronger binding; conditions: glycan notation: IUPAC condensed, linker removed
Method in brief: (§1)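 The Consortium for Functional Glycomics database supplied 3228 glycan arrays, of which those lacking an available protein sequence were dropped. The binding signal, a within-array Z-score, was averaged across arrays of the same protein sequence and across linkers. Negative scores can be read as non-binding.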

Substance | glycan array binding signal (z-score)
SiiE (Salmonella typhimurium), A0A0H3NVH0 | 2.39
Actinohivin (Actinomycete K97) | 0.053
MIC3-MAR1b (Eimeria tenella), B6VCV4 | -0.453

test system: Neu5Ac(a2-3)Gal(b1-4)[Fuc(a1-3)]GlcNAc(b1-6)[Neu5Ac(a2-3)Gal(b1-3)]GalNAc; experiment: as above; conditions: glycan notation: IUPAC condensed, linker removed
Method in brief: as §1

Substance | glycan array binding signal (z-score)
Epa22 | 0.118
AgI/II Vhelical-GFP (Streptococcus mutans) | -0.178
Actinohivin (Actinomycete K97) | -0.02
